Screens from PubChem.
Only some compounds are listed: those with a hit (about 3.7% of all), similar ones and a draw of the others.
BoNT F protease: BoNT F light chain protease inhibition | AID 588497 | hit rate 0.22% among 360,000 | inhibition, % at 10 µM | Multiplex microsphere protease cleavage assay, flow cytometry; in the data active = inhibition above about 35%, passing the limit was not always enough; inconclusive = no clear call, values can overlap the other calls; also: plate controls were buffer without enzyme for full effect and enzyme alone for no effect
Autofluor counter: compound fluorescence in toxin protease inhibitor counterscreen | hit rate 3.1% among 360,000 | compound autofluorescence counterscreen, microsphere flow cytometry; hits give high values | fluorescence intensity (concentration not given with the values); in the data active = fluorescence intensity above about 16000; inconclusive = no clear call, values can overlap the other calls
Anthrax LF inh2: anthrax lethal factor protease inhibition; P15917; multiplex microsphere protease cleavage assay, LF; inhibition, % at 10 µM; hit rate 0.12% among 360,000; also: plate controls were buffer without enzyme for full effect and enzyme alone for no effect
MazEF act: activators of E. coli MazEF toxin-antitoxin RNase. FAM/BHQ RNA-DNA oligo cleavage fluorescence, 5 h. AID 504720. activation, % at 20 µM. hit rate 0.32% among 350,000. P0AE70; in the data active = activation above about 50%
BoNT A protease: inhibitors of Botulinum neurotoxin A light chain protease; inhibition, % at 10 µM; multiplex microsphere protease substrate cleavage, flow cytometry; hit rate 0.17% among 360,000; AID 588499; also: plate controls were buffer without enzyme for full effect and enzyme alone for no effect
An asterisk follows results filed as active; u = inconclusive; x = no result shown; ! = repeats disagree. Rule as the data show it, unless noted: active = inhibition above about 30%; inconclusive = no clear call, values can overlap the other calls; inactive = below that.

SMILES | BoNT F protease | Autofluor counter | Anthrax LF inh2 | MazEF act | BoNT A protease
COc1cccc(CNC(=O)Cn2nc(-c3ccc(Cl)cc3)ccc2=O)c1 | -2.6 | 21110* | -0.8 | -7.8 | -1.2
c1ccc(-c2ccc(C3=Nn4c(nnc4-c4cc(-c5ccccc5)n[nH]4)SC3)cc2)cc1 | 2.2 | 18459* | 3.2 | -72.7 | 3.4
C=CCNc1nnc(SC2CC(=O)N(c3ccc(OC)cc3)C2=O)s1 (centres undefined) | -3.7 | 17184* | -5.8 | -0.7 | -2.6
CC1(C(=O)NS(=O)(=O)c2ccccc2Cl)CCN1C(=O)Cc1ccc(Cl)cc1Cl (centres undefined) | -1.8 | 2948 | -4.3 | x | 0.5
CCN(CC)C(=O)c1sc2nc(-c3cccs3)cc(-c3cccs3)c2c1N | -6.4 | 4184 | 2.1 | -70.5 | 11.2
COc1ccc(Nc2sc(C(=O)c3ccc(Cl)cc3)c(N)c2C(=O)Nc2ccccc2OC)cc1 | -7.2 | 22771* | -2.9 | 3.9 | -1.8
CCOC(=O)C1(CCOC)CCCCC1=O (centres undefined) | 5.9 | 4101 | -5.1 | 6.7 | -0.2
CCN(CC)c1c(C)nc2ccc(C(=O)NCc3ccc4c(c3)OCO4)cn12 | -1.2 | 3883 | 5.9 | x | 0.1
COc1cccc(N/C(SC)=C(/C#N)C(N)=O)c1 | -2.5 | 23601* | -4.4 | -5.8 | -1.7
O=C(Nc1ccccc1F)c1ccc2ncsc2c1 | 16.4 | 3555 | 2.7 | 1.1 | -0.3
Cc1ccc(-n2c(=O)c3sccc3n(CC(=O)N3CCCC3)c2=O)cc1 | 0.8 | 9658 | 0.9 | 3.0 | -0.6
Cc1ccc(-n2ncc3c(=O)n(Cc4cccnc4)cnc32)cc1 | -2.6 | 19270* | -2.7 | -8.2 | 0.6
COc1ccc(/C=C\C(=O)NCc2ccc3c(c2)cc(C)n3C)cc1OC | -97.8 | 2367 | -62.7 | -5.1 | 61.8*
OCCN1CCN(c2ncnc3c2c(-c2ccccc2)cn3-c2ccc(F)cc2)CC1 | -1.4 | 3197 | -4.0 | 7.0 | -0.5
O=S(=O)(c1cccc2cccnc12)N1CCN(c2ccc(F)cc2)CC1 | -3.9 | 4803 | -4.5 | 2.1 | -1.1
Cc1nnc(-c2cccc(Br)c2)c2cn(-c3ccc(Br)cc3)nc12 | 10.1 | 17435* | -4.4 | -68.6 | 0.9
CN(C)c1nc(Oc2ccc(=O)n(-c3ccccc3)n2)nc(N2CCOCC2)n1 | 0.2 | 21946* | 0.2 | -9.5 | u
Cn1c(SCc2ccccc2Cl)nnc1-c1cnccn1 | 3.0 | 15326 | -4.9 | -0.8 | 2.7
CCC(CC)C(=O)NCCc1ccc(S(N)(=O)=O)cc1 | 5.6 | 21021* | 1.1 | 6.8 | 3.9
Cc1ccc(NC(=S)N=Nc2c(O)n(C)c3ccc(S(=O)(=O)N4CCOCC4)cc23)cc1 | -5.0 | 2479 | 5.2 | 2.2 | 11.6
CCC(=O)Nc1c(-c2ccccc2Cl)c(=O)c2ccccc2n1CC | -6.2 | 2921 | -7.6 | 4.8 | -0.2
Cc1cc(C)cc(NC(=O)c2cccc(C(=O)Nc3cc(C)cc(C)c3)n2)c1 | u | 3778 | -8.5 | -13.4 | -1.3
Cc1ccc(NCC(O)C(O)C(O)CO)cc1C (centres undefined) | -1.9 | 20300* | -1.9 | -7.7 | 0.7
CC(C)(O)C#Cc1ccc(C(=O)NCCC(=O)O)s1 | -1.3 | 4626 | -11.4 | -13.5 | -0.7
CC(C)Oc1cc(F)ccc1-c1cc(C(=O)NCC2CCCCC2)[nH]n1 | -3.2 | 3943 | -0.3 | x | -0.3
SMILES | BoNT F protease | Autofluor counter | Anthrax LF inh2 | MazEF act | BoNT A protease
CC(NC(=O)c1cccs1)C1CCCO1 (centres undefined) | -14.6 | 4271 | -2.1 | 4.1 | -2.9
COCCN(C(=O)CSc1nnc(-c2ccc(F)cc2)n1N)c1c(N)n(CC(C)C)c(=O)[nH]c1=O | 2.1 | 3553 | -0.8 | -2.7 | 0.4
COC(=O)c1nn(-c2ccc(OC)cc2)c(=O)cc1Oc1cccc(Cl)c1 | -3.7 | 20164* | -0.3 | 4.2 | u
O=C(C1COc2ccccc2O1)N1CCCC1 (centres undefined) | -3.8 | 20678* | -1.0 | 2.5 | u
C=CCn1cnc2c(c1=O)c1nc3ccccc3nc1n2/N=C/c1ccccn1 | -2.6 | 20073* | -0.8 | 2.3 | -1.9
Cc1ccc(OCC(=O)N(C)CCc2ccccn2)cc1 | 1.3 | 24016* | -1.6 | -5.8 | u
CCOC(=O)C1CCN(C(=O)c2ccc3c(=O)n4nc(Nc5ccccc5)sc4nc3c2)CC1 | -5.3 | 3767 | 2.6 | 14.4 | -0.6
Cc1nc2ncnn2c(C)c1CCC(=O)Nc1csc(N)n1 | 2.8 | 18816* | -15.1 | 4.8 | u
CCCCNC(=S)NNC(=O)c1csc(C)c1 | -1.6 | 22322* | -2.6 | 3.5 | 0.3
N/C(=N\OC(=O)/C=C/c1ccccc1)c1cccnc1 | -3.5 | 2661 | 0.2 | -1.9 | -0.2
O=C(COC(=O)CCC1CCCC1)Nc1ccc(Cl)cn1 | -1.1 | 17161* | -0.7 | 9.6 | -1.1
Cc1ccccc1CNC(=O)C(C)Sc1ccccc1 (centres undefined) | -8.0 | 4139 | -1.4 | -7.9 | -0.6
O=[N+]([O-])c1ccc(COc2ccccc2CN2CCCCC2)cc1 | -14.3 | 3132 | -0.3 | 11.0 | -0.1
CCOc1ccc(C2=Nn3c(nnc3-c3ccccc3OC)SC2)cc1 | 0.8 | 22729* | 0.2 | 6.8 | 1.1
CC(C)(C)c1ccc(C(=O)N2CCC(C(=O)NCC3CCCO3)CC2)cc1 (centres undefined) | 1.8 | 22225* | -2.6 | -1.3 | 0.6
COCCN1C[C@@H](CO)O[C@@H](n2cnc3c(NCc4ccncc4)ncnc32)C1 | 1.5 | 3728 | 0.8 | x | -0.8
O=C1/C(=C/c2ccc3c(c2)OCO3)SC(=S)N1CCC(=O)N(CCO)c1ccccc1 | 2.7 | 3658 | 4.2 | 77.4* | 2.7
O=[N+]([O-])c1ccc(/C=N/n2c(C3CCCCC3)n[nH]c2=S)cc1 | -1.7 | 22651* | -0.2 | -5.8 | u
COc1ccc(-c2ccc(-c3cc(=O)oc4c(C(C)C)ccc(C)c34)cc2)cc1 | -3.1 | 3921 | -9.1 | -9.8 | -0.2
CCOC(=O)C1CCCN(C(=O)CCc2ccccc2)C1 (centres undefined) | -9.8 | 5961 | -13.6 | 4.9 | -1.5
COc1ccc(/C(N)=N/OC(=O)/C=C/c2ccccc2)cc1 | 61.7* | 2098 | 1.9 | 5.9 | 5.9
O=C(O)c1ccc(NS(=O)(=O)c2ccc(NC(=O)c3ccccc3Cl)cc2)cc1 | -5.8 | 3422 | -2.6 | 2.4 | 0.4
CC(/C=N/NC(=O)Cc1cccn1C)=C\c1ccco1 | -6.3 | 22954* | -7.2 | 1.8 | u
O=C(Nc1sc2c(c1C(=O)NCc1cccnc1)CCCC2)c1ccco1 | -0.1 | 22004* | 0.0 | -1.1 | 0.1
CN1C2C=CC(=O)C1C1C(=O)N(c3ccccc3)C(=O)C12 (centres undefined) | -14.0 | 5789 | 0.8 | x | -0.9
COc1ccccc1NC(=O)C1CCN(c2ncccn2)CC1 | -1.7 | 21787* | -3.0 | 0.4 | -0.6
